Source: PubChem BioAssay AID686979 (National Center for Advancing Translational Sciences (NCATS), 2013)
Several values for one entry are separate records, joined by “and”; a condition that tells them apart may be missing. Equal entries are not always repeated. Screen size: about 420,000 compounds; about 50,000 (12%) were called active. Inconclusive results (about 26%) are left out. What follows is part of a selection rich in actives, with near analogues and random picks from the rest. Values without a mark were called inactive. Calls follow the shape of the dose curve; as a rule, active = well fitted inhibition curve with a large enough effect; inconclusive = small, poorly fitted or top-dose-only effect; inactive = flat fitted curve, though single readings scatter.

Test: qHTS for Inhibitors of human tyrosyl-DNA phosphodiesterase 1 (TDP1): qHTS in cells in presence of CPT; also: nearly all actives have a fitted effect of over 55% in size
Details: chicken DT40 Tdp1-/-;hTDP1 cells + 20 nM CPT, ATP luminescence, 48 h; series mostly up to 46.2 µM; activity change, negative = growth inhibition: at the top concentration
Outline: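 Cell growth measured by CellTiter-Glo luminescence after a minimum 48 h, 37 C compound exposure with 20 nM CPT in Tdp1-knockout DT40 cells stably expressing hTDP1, seeded 400/well; qHTS titration format.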
% is scaled to controls: 0 for no effect and ±100 for the full control effect; potency is read from the fitted curve at half-maximal effect.

Structure (SMILES) | activity change, negative = growth inhibition [%] | Potency
Cc1cccc(C)c1-n1c(C)cc(/C=C2\C(=O)NN(c3ccccc3)C2=O)c1C |  | inactive
CCOc1ccc(CNCCSc2nnnn2C)cc1 | 4.21 | 
CSc1ncccc1C(=O)NCC(c1ccco1)N1CCCCC1 (stereo not given) | 1.81 | 
Cc1c(NC(=O)COC(=O)/C=C/c2cccc(F)c2)c(=O)n(-c2ccccc2)n1C | -21.7 | 
COc1cc(C(=O)NNC(=O)CN2C(=O)NC3(CCCC3)C2=O)cc(OC)c1OC | 15.5 | 
CC(=O)Nc1cccc(NC(=O)CSc2nccn2Cc2ccc3c(c2)OCO3)c1 | -27.2 | 
CCCSC(=S)NC1CCS(=O)(=O)C1 (stereo not given) |  | 16.4 µM (active)
Cc1ccc2c(C)c(C(=O)N3CCN(c4ccncc4)CC3)oc2c1C |  | 23.1 µM (active)
Cc1ccccc1NC(=O)CSc1ccc2nnc(-c3ccccn3)n2n1 | -15.4 | 
CSCCNC(=O)c1ccc2nc(Cc3ccccc3F)oc2c1 | 1.45 | 
CCCN(CCC)S(=O)(=O)c1ccc(C(=O)NNC(=O)c2cc(OC)c(OC)c(OC)c2)cc1 | 0.53 | 
Cc1ccc2nc(Nc3ncc4c(n3)CC(C)(C)CC4=O)nc(C)c2c1 | -9.06 | 
COc1cccc(CNC(=O)CCN2C(=S)NC(C)(C)CC2C)c1 (stereo not given) | -8.76 | 
O=C(COc1cccnc1[N+](=O)[O-])Nc1ccc(Cl)cc1F | 31.6 | 
Cc1ccc(-c2ccc(C3=CC(=O)CC(C)(C)C3=O)cc2)cc1 |  | 0.184 µM (active)
Nc1c(C(=O)OCC(=O)Nc2ccc(OC(F)F)cc2)[nH]c(=O)[nH]c1=O | 1.58 | 
O=S(=O)(NCCCc1ccccc1)c1ccc(Br)cc1 | 0.36 | 
Cc1ccc2c(c1)N(C(=O)CCC(=O)NCc1cccnc1)CCO2 | -6.02 | 
CCN(CC)C(CNC(=O)CSc1nnnn1-c1cccc(F)c1)c1ccco1 (stereo not given) | -20 | 
O=C(Nc1nnc(Cc2ccccc2)s1)c1cnccn1 | -5.61 | 
CC1CCCN(C(=O)CN2C(=O)c3ccccc3S2(=O)=O)C1 (stereo not given) | -12.1 | 
O=c1cc(Cl)c2ccccc2n1-c1ccccc1 | 22 | 
COc1ccccc1C(=O)COC(=O)COc1ccc(C#N)cc1 | 5.69 | 
COc1ccccc1OCCNC(=O)CCNC(=O)c1ccccc1Cl | 9.3 | 
CC(C)NC(=O)C1(C)CCCCCN1C(=O)c1ccc(-c2ccccc2)cc1 (stereo not given) |  | 18.4 µM (active)

Structure (SMILES) | activity change, negative = growth inhibition [%] | Potency
Cc1cc(C)n(-c2ccc(C(=O)O)cc2[N+](=O)[O-])n1 | 14.8 | 
COc1ccccc1-c1cnn2c(N3CCOCC3)cc(C)nc12 | 10.4 | 
COc1ccccc1N(CC(=O)Nc1c(C)n(C)n(-c2ccccc2)c1=O)S(=O)(=O)c1ccccc1 | -1.58 | 
COc1ccc(C(CCNCc2ccccc2F)c2ccc(F)cc2)cc1 (stereo not given) |  | 16.4 µM (active)
CCC1(CC)NC(=O)N(CC(=O)OCC(=O)Nc2ccc(C(F)(F)F)cc2)C1=O | -5.2 | 
c1ccc2c(CNn3cnnc3)cccc2c1 | -4.07 | 
COc1ccc(CCNC(=O)/C(C#N)=C2\N=C(NC(=O)c3cccs3)c3ccccc32)cc1 |  | 10.3 µM (active)
O=C(CCCN=C1NS(=O)(=O)c2ccccc21)OCC(=O)c1ccc(F)c(F)c1 | 27.8 | 
CC(C)C1C(=O)N(Cc2cn(CCC3OCCO3)nn2)CCS(=O)(=O)N1Cc1ccc(-c2ccccc2C(F)(F)F)cc1 (stereo not given) |  | 13 µM (active)
Cc1ccc(N2CCN(C3=NC(=O)/C(=C\c4cccs4)S3)CC2)cc1 | -11.5 | 
CCOCCOC(=O)C1=C(C)N(C)C(=O)NC1c1ccccc1F (stereo not given) | -20.7 | 
Cc1ccc(-c2noc(CSc3nnc(-c4ccc(Cl)cc4)n3C)n2)cc1 |  | 18.4 µM (active)
NS(=O)(=O)c1cccc(NC(=O)COC(=O)c2cc([N+](=O)[O-])ccc2N2CCCC2)c1 |  | inactive
Cc1nn(C(C)C(=O)N2CCOCC2)c(=O)c2nn(-c3ccccc3)c(C)c12 (stereo not given) | 8.07 | 
Cc1ccc(S(=O)(=O)Nc2nc(C)cc(-n3nc(C)cc3C)n2)cc1 | -29.3 | 
Oc1cccc(C2c3[nH]c4ccccc4c3CCN2Cc2cnn(-c3ccccc3)c2)c1 (stereo not given) | 1.42 | 
CCOC(=O)CCCNC(=O)CN1C(=O)NC(CCc2ccccc2)C1=O (stereo not given) | 5.72 | 
CC(NS(=O)(=O)c1ccc(OCC(=O)N2CCCC2)cc1)c1ccccc1 (stereo not given) | -4.52 | 
COc1ccc(CCNC(=O)C2CCN(c3nn4c(=O)cc(C)nc4s3)CC2)cc1OC | 2.71 | 
Cc1ccc(S(=O)(=O)N(C)C)cc1NC(=O)c1n[nH]c(=O)c2ccccc12 |  | 18.4 µM (active)
CCOC(=O)c1nc(Nc2ccc(C(=O)OC)cc2)c2ccccc2n1 |  | 7.31 µM (active) and 16.4 µM (active)
CCOc1ccc2c(c1)c(=O)c(S(=O)(=O)c1ccc(C)cc1)cn2CC |  | 18.4 µM (active)
CCC(C)(C)NC(=O)CN(C(=O)CCC(=O)Nc1cc(C)ccn1)c1ccc2c(c1)OCCO2 | 4.29 | 
O=C(COC(=O)/C=C/c1ccc(OC(F)F)cc1)NC1CCCCC1 | 0.0698 | 
Cc1c(Cl)cccc1NC(=S)N(Cc1ccccc1)Cc1cccnc1 | -22.2 | 

Structure (SMILES) | activity change, negative = growth inhibition [%] | Potency
N/C(=N\OC(=O)CCn1cccc(C(F)(F)F)c1=O)c1ccc(OC(F)(F)F)cc1 | -10.4 | 
Cc1cccn2c(=O)c3cc(C(=O)NCCN4CCOCC4)c(=N)n(Cc4cccnc4)c3nc12 |  | 13 µM (active)
CCCCn1c(N)c(N(CC(C)C)C(=O)c2cccc(S(=O)(=O)N3CCN(C(C)=O)CC3)c2)c(=O)[nH]c1=O | 4.86 | 
CCN(CC)c1ccc2c(Nc3ccccc3)c(C=O)c(=O)oc2c1 | -5.69 | 
CCN1CCN(Cc2c(O)ccc3c(=O)c(-c4ccc(OC)c(OC)c4)c(C(F)(F)F)oc23)CC1 | -18.3 | 
Cc1ccc(C(=O)Nc2ccc(C(=O)O)cc2)cc1S(=O)(=O)Nc1ccccc1 | 0.932 | 
COc1ccc(Nc2cc(C)nc(-n3nc(C)cc3C)n2)cc1 |  | 0.517 µM (active)
O=C(NCc1ccccc1Cl)C1CCCN1S(=O)(=O)c1ccc(F)cc1 (stereo not given) | -27.9 | 
CC(C)c1ccc(NC(=S)NC2CC3C=CC2C3)cc1 (stereo not given) |  | 14.6 µM (active)
CC(=O)Nc1ccc(NS(=O)(=O)c2ccc3c(c2)NC(=O)CC(=O)N3)cc1 | 4.03 | 
OC(CBr)CN1CCCCC1 (stereo not given) | -5.66 | 
CC(Oc1ccccc1[N+](=O)[O-])C(=O)N/N=C/c1ccoc1 (stereo not given) | -10.4 | 
CCc1nc2ccccc2c(C(=O)NCc2ccc(OC)cc2)c1C | -20.2 | 
CCc1ccc(NC(=O)c2sc3nc4c(cc3c2N)CN(CC)CC4)cc1 |  | 23.1 µM (active)
COc1ccc(-n2nc(C(=O)NCC(=O)N3CCC(C(N)=O)CC3)c3ccccc3c2=O)cc1OC | -4.29 | 
Cc1cccc(N=C2SC(C)CN2C(=O)CN2C(=O)NC3(CCCC3)C2=O)c1 (stereo not given) | 1.26 | 
CC(OC(=O)CCc1nc(=O)c2ccccc2n1C)C(=O)NCc1ccc2c(c1)OCO2 (stereo not given) | 5.95 | 
Cc1nc(N2CCN(c3ccccn3)CC2)c2c(C)c(C(=O)Nc3ccc(F)c(Cl)c3)sc2n1 |  | 16.4 µM (active)
Oc1c(Cl)cc(Cl)cc1/C=N/c1ncn[nH]1 | -23.1 | 
COc1ccc(C2=NN(C(=O)c3cccnc3)C(c3ccccc3)C2)cc1 (stereo not given) | -8.32 | 
Cc1ccc(C)c(NC(=O)CCC(=O)NNC(=O)c2cccs2)c1 | -8.35 | 
COc1ccccc1NC(=O)c1cc(Cl)nnc1Cl | -98.6 | 
CCOc1ccc(CC(=O)NCCc2csc3nc(-c4ccccc4F)nn23)cc1 | -27.1 | 
C=CCc1cc(C)ccc1OCCCn1ccnc1 | -5.81 | 
Cc1cccc(NC(=O)C2CCCN(C(=O)Nc3ccc(F)cc3)C2)c1C (stereo not given) | -26.8 | 

Structure (SMILES) | activity change, negative = growth inhibition [%] | Potency
COc1cc(SC)ccc1C(=O)NNC(=O)C1COc2ccccc2O1 (stereo not given) | 4.8 | 
C=CCCC(=O)N1C[C@H]2CON(C)[C@H]2C[C@H]1c1cccc(Nc2ccccc2)c1 | -9.96 | 
C=CCNC(=O)c1ccccc1SCc1c(C)noc1C | 1.92 | 
CS(=O)(=O)N1CCCC(C(=O)Nc2ccccc2C(F)(F)F)C1 (stereo not given) | 0.592 | 
COc1ccc(NC(=O)c2cc(-c3ccc(C)o3)nc3ccccc23)cc1 | -27.5 | 
COc1ccc(S(=O)(=O)Nc2cc(C)on2)cc1NC(C)=O | 22.5 | 
COCCNC(=O)C1CCN(S(=O)(=O)c2ccc3c(c2)OCCO3)CC1 | -10.3 | 
O=C(NCCc1ccccc1Cl)C1CCC(=O)N(CCCc2ccccc2)C1 (stereo not given) | -29.6 | 
O=C(Cc1cccs1)Nc1ccc([N+](=O)[O-])cc1 | -28.9 | 
Cc1c(OC(C)C(=O)NCC2CCC(C(=O)O)CC2)ccc2c1oc(=O)c1ccccc12 (stereo not given) | -15.5 | 
O=c1c(CCc2ccccc2)nc2cncnc2n1C1CC1 | 2.45 | 
O=C(COC(=O)c1ccc(O)cc1O)NC(=O)c1ccccc1 | -17.2 | 
CC(CNC(=O)c1ccc(Br)o1)NC(=O)c1ccc(Br)o1 (stereo not given) |  | 8.2 µM (active)
COC(=O)c1c(NC(=O)COC(=O)[C@@H](NS(=O)(=O)c2ccccc2)C(C)C)sc2c1CCC2 |  | 18.4 µM (active)
Cn1cc(C(=O)NCc2ccccc2F)cn1 | -0.179 | 
C[C@H]1COc2cc(N3CCSCC3)ccc2S(=O)(=O)N1 | -19.2 | 
O=[N+]([O-])c1ccc(N2CCNCC2)cc1NCc1cccnc1 | -7.77 | 
O=C(Oc1ccccc1)c1ccc2nccnc2c1 | 3.75 | 
Cn1c(=O)cc(OCC(=O)N2CCN(c3ccccc3)CC2)c2ccccc21 | -1.4 | 
COc1cccc(-c2noc(C3CCCN(C(=O)c4ccc(F)cc4)C3)n2)c1 (stereo not given) | 12 | 
O=C(Nc1ccc(S(=O)(=O)Nc2nccs2)cc1)c1cc(-c2ccncc2)nc2ccccc12 | -3.11 | 
COc1cccc(NC(=O)C(=O)NCC(c2ccc3c(c2)OCO3)N2CCN(C)CC2)c1 (stereo not given) | -23.2 | 
COc1cccc(C(c2c(O)cc(C)n(Cc3ccco3)c2=O)N2CCN(c3ccccc3)CC2)c1 (stereo not given) | -10.4 | 
CCc1ccc(C(=O)OCC(=O)NCC(F)(F)F)cc1 | 0.645 | 
O=C(COC(=O)c1ccccc1SCC(=O)NC1CCCCC1)NC1CCCCC1 | 3.2 | 
